# Measurements taken from PubChem BioAssay AID1259415 (National Center for Advancing Translational Sciences (NCATS), 2018).
# Where “and” joins values, the source holds several entries; their conditions need not be identical. Identical values can stand only once. About 18,000 (4.4%) of roughly 410,000 compounds were called active. Roughly 7% stayed inconclusive and do not appear here. Rule as the data show it: active = activity change below about -60%; inconclusive = no clear call, values can overlap the other calls; inactive = above about -39%. For the sample, actives were picked, then their nearest neighbours and some compounds at random. The source holds several records for some structures; these can differ, active in one and inactive in another.
# Experiment: qHTS Assay for inhibitors of the human cytomegalovirus (HCMV)
# Conditions: HFF cells, HCMV-luciferase reporter, 72 h; at 57.5 µM; stronger effect = lower value
# Outline: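 Inhibition of viral replication was scored as loss of reporter luminescence in HFFs infected with HCMV-luciferase (MOI 1 PFU/cell) for 72 h; compounds tested at 2 doses, normalized to buffer and Salinomycin controls.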
# % is scaled to controls: 0 for no effect and ±100 for the full control effect.
row,SMILES,"activity change, negative = inhibition"
1,CCOc1ccc(N(CC)S(=O)(=O)N2CCCC(C(=O)Nc3ccc(C(C)=O)cc3)C2)cc1 (centres undefined),11.4% (inactive)
2,CCOC(=O)c1ccc(NC(=O)Cn2c(=O)n(-c3ccc(C)cc3)c(=O)c3c2cnn3C)cc1,2.83% (inactive)
3,O=C(c1ccc(C(F)(F)F)cc1)N1CCC(c2nc(-c3ccc(S(=O)(=O)N4CCCC4)cc3)no2)CC1,-39.7% (inactive)
4,COc1ccc(CNC(=O)C(C)n2nc(C)c3c(C)n(-c4ccccc4)nc3c2=O)c(OC)c1 (centres undefined),-15.4% (inactive) and -69.2% (active)
5,CCN1CCC(O)(/C=C/c2ccc(C)cc2)C(C(=O)/C=C/c2ccc(C)cc2)C1 (centres undefined),-101% (active)
6,COc1ccccc1NC(=O)C1CCCN1S(=O)(=O)c1ccc(Cl)cc1 (centres undefined),0.0905% (inactive)
7,CCOc1ccc(OCC)c(Nc2nc3ccccc3n3nnnc23)c1,-1.18% (inactive)
8,COc1ccc2c(c1)C(C)=CC(C)(C)N2C(=O)CNCc1ccc2c(c1)OCO2,-9.9% (inactive)
9,N#C/C(=C\c1cccc(F)c1)c1nc(-c2cc3c(ccc4ccccc43)oc2=O)cs1,1.4% (inactive)
10,CCS(=O)(=O)N1CCc2cc(C(=O)NCc3ccc(OC)cc3)ccc21,21.8% (inactive)
11,Cc1cn(C)c(CC(=O)NCc2ccc(Cl)cc2)c1C(=O)O,-3.74% (inactive)
12,Cc1c(C(=O)NCc2ccccc2)cnn1-c1ccccc1,-15.9% (inactive)
13,Cc1ccc(CCC(=O)Nc2ncc(Cc3cc(Cl)ccc3Cl)s2)o1,-89.7% (active)
14,CCOc1ccccc1-n1c(SCC(=O)NCc2ccco2)nnc1-c1ccncc1,24.1% (inactive)
15,CC1(C)OC(=O)C2=C(C[C@@H](C3CC3)O[C@H]2c2ccc(Cl)cc2)O1,-11.9% (inactive)
16,CCCn1c2ccccc2c2cnn(CC(=O)NCCCN3CCCCC3CC)c(=O)c21 (centres undefined),5.34% (inactive) and -76.4% (active)
17,N/C(=N\OC(=O)CCc1ccccc1)c1ccc(Cl)cc1,10.6% (inactive)
18,COc1ccccc1C(=O)Oc1ccc(N2C(=O)CCC2=O)cc1,-9.72% (inactive)
19,COc1ccccc1-c1nnc(C2CCN(C(=O)c3ccc(Cl)cc3)CC2)o1,-8.12% (inactive)
20,CCOC(=O)CN1C(C(=O)c2ccccc2)=C(OC(=O)C(C)(C)C)c2ccccc2S1(=O)=O,-14% (inactive)
21,O=S(=O)(NCC(c1ccco1)N1CCOCC1)c1cc(F)ccc1F (centres undefined),10.6% (inactive)
22,Cc1cc(C(=O)Nc2cccc(C(F)(F)F)c2)c2c(C)nn(-c3cccc(F)c3)c2n1,-98.1% (active)

row,SMILES,"activity change, negative = inhibition"
1,CC1(C)CC2CC(C)(CN2c2ncnc3ccc(Br)cc23)C1 (centres undefined),-62.4% (active)
2,Cc1nonc1C1CCCN1C(=O)c1cc(COc2cccc(C(F)(F)F)c2)on1 (centres undefined),10.6% (inactive)
3,COc1ccc(C)cc1N(CC(=O)N1CCC(C)CC1)S(=O)(=O)c1ccc(C)cc1,-13.7% (inactive)
4,CCCCCn1c(=O)[nH]c2cc(C(=O)Nc3cc(C)cc(C)c3)ccc2c1=O,-0.639% (inactive)
5,CC(C)(C)C(=O)COC(=O)c1cc(S(=O)(=O)N2CCCCC2)ccc1N1CCOCC1,-11.9% (inactive)
6,COc1ccccc1N(C)S(=O)(=O)c1ccc(C(=O)N2CCC(C(N)=O)CC2)cc1,63.1% (inactive)
7,Cc1ccc(CNC(=O)c2c(O)nc3c(C)cccn3c2=O)cc1,5.82% (inactive)
8,C/C(CC(=O)NC(C)(C)C)=N\NC(=O)c1ccco1,16.9% (inactive)
9,Cc1ccc(C2C=C(c3ccc(Cl)cc3)Nc3nc(NC(=O)CCC(=O)O)nn32)cc1 (centres undefined),-19.9% (inactive)
10,CCC(=O)N1CCN(c2ccccc2NC(=O)COc2cccc(C)c2C)CC1,-63.8% (active)
11,CC1=C(C)CC(C(=O)NNC(=O)c2ccccc2O)C(C(=O)O)C1 (centres undefined),-89.9% (active)
12,O=C(CSC1c2ccccc2-c2ccccc21)N/N=C/c1ccccc1,35.4% (inactive)
13,O=C(COC(=O)CNC(=O)C1CCCCC1)NCc1ccccc1,69.4% (inactive)
14,CC(=O)Nc1ccc(NC(=O)COC(=O)C2CCC(C(C)(C)C)CC2)cc1 (centres undefined),-11.6% (inactive)
15,COc1ccc(S(=O)(=O)N2CCc3ccccc32)cc1C(=O)Nc1cc(S(C)(=O)=O)ccc1Cl,-62.7% (active)
16,CCOc1ccc(NCCC(=O)c2ccc3c(c2)OCO3)cc1,-3.98% (inactive)
17,Cc1nc(SCC(=O)N2CCN(c3ccccc3)CC2)[nH]c(=O)c1C,17.7% (inactive)
18,O=C(CCC1CCCN(C(=O)c2ccc(F)c(F)c2)C1)N1CCN(c2ccccn2)CC1 (centres undefined),-29.8% (inactive)
19,O=S(=O)(c1ccc(Cl)s1)N1CCC2(CC1)OCCO2,-18.3% (inactive)
20,COCCNC(=O)c1cc(-c2cccc(Cl)c2)on1,-70.5% (active)
21,Cc1ccc(S(=O)(=O)N(Cc2nc(-c3ccc(Cl)cc3)no2)C2CCCCC2)cc1,-16.3% (inactive)
22,Cc1cccc(-n2ncc(C(=O)N3CCC(C)CC3)c2C2CCN(C(=O)OC(C)(C)C)CC2)c1,0% (inactive)
